# Reference: PubChem BioAssay (NCATS)
# Inconclusive results are not listed. A call without a number means that no potency is given here. Active and inactive are the calls of the source. Unless noted, calls follow the shape of the dose curve; as a rule, active = well fitted curve in the direction sought with a large enough effect; inconclusive = small, poorly fitted or top-dose-only effect, or another doubt; inactive = no such curve, though single readings can be large; an effect the other way counts as inactive or inconclusive.
# Assays:
# [1] = biological target: Glutathione peroxidase 1 (Homo sapiens) (UniProt P07203); assay: Primary qHTS Assay for Inhibitors of Recombinant Selenoprotein Glutathione Peroxidase 1 (GPX1) (AID 1845191); details: recombinant GPX1, GR-coupled NADPH fluorescence, 15 min; series mostly up to 48.8 µM; also: nearly all actives have a fitted effect of over 65% in size
# Chain of Glutathione peroxidase 1 (Homo sapiens) (P07203 whole entry, looked up): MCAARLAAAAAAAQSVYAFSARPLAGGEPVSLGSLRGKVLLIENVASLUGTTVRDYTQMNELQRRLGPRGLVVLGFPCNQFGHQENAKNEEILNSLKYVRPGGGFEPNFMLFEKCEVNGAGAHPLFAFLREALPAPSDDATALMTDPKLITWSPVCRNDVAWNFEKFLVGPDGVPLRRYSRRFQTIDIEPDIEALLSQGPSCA
# Procedure, shortened: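 GR-coupled assay: compounds preincubated 30 min at room temperature with GPX1, then reaction started with CHP; final 10 nM GPX1, 1 mM GSH, 0.5 mM CHP, 0.5 mM NADPH, 100 nM GR, 0.01% BSA, pH 7.5 Tris buffer. NADPH fluorescence (340/450 nm) read at 0 and 15 min.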
# [2] = biological target: Phenylethanolamine N-methyltransferase (Homo sapiens) (UniProt P11086); assay: Confirmatory Screen for Target Class Profiling of Small Molecule Inhibitors of Methyltransferases (AID 1745852); details: MTase-Glo luminescence, SAH detection, recombinant enzyme; measured here: PNMT max response; stronger effect = lower value
# Chain of Phenylethanolamine N-methyltransferase (Homo sapiens) (P11086 whole entry, looked up): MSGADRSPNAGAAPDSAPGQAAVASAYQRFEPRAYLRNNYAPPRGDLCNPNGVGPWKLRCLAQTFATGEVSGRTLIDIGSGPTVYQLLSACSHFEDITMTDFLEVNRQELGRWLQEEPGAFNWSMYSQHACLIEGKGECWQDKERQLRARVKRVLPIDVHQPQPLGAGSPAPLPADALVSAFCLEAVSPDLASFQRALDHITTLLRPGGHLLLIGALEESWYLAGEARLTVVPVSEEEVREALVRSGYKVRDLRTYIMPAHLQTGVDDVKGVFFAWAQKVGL
# [3] = NCATS anti-infectives library activity on HEK293 viability as a counter-qHTS vs the C. elegans viability qHTS (AID 1745854); details: HEK293 viability counter-screen; series mostly up to 41.8 µM;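 also: HEK293 cells exposed to compounds for 24 hr before the viability read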
# Procedure, shortened: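 Cytotoxicity in human HEK293 cells is measured by ATP-dependent CellTiter-Glo luminescence following a 24 hr incubation with titrated library compounds at 37C. Top final concentration is 41.7 uM.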
# [4] = Viability counterscreen for antagonist of constitutive androstane receptor (CAR) against the NCATS DSHEA and TCM libraries (AID 1794837); details: CAR reporter cell line viability counterscreen, qHTS; series mostly up to 40 µM;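 also: compound exposure lasted 24 h before viability reading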
# Procedure, shortened: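 Cells: HepG2 line carrying CYP2B6 reporter and hCAR, seeded and attached 5 h. Then pin-transferred test substances plus agonist CITCO at 48 uM final; 24 h incubation; fluorogenic viability reagent, 1 h.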
# [5] = biological target: Nuclear receptor subfamily 1 group I member 3 (Homo sapiens) (UniProt Q14994); assay: Primary qHTS for agonist of constitutive androstane receptor (CAR) against the NCATS DSHEA and TCM libraries (AID 1794839); details: CAR agonist reporter cells, qHTS luminescence, CAR antagonist co-added at 0.75 µM; series mostly up to 40 µM;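 also: HepG2 cells expressing human CAR with a CYP2B6 reporter plus PK11195 antagonist; luciferase reporter luminescence read with ONE-Glo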
# Chain of Nuclear receptor subfamily 1 group I member 3 (Homo sapiens) (Q14994 whole entry, looked up): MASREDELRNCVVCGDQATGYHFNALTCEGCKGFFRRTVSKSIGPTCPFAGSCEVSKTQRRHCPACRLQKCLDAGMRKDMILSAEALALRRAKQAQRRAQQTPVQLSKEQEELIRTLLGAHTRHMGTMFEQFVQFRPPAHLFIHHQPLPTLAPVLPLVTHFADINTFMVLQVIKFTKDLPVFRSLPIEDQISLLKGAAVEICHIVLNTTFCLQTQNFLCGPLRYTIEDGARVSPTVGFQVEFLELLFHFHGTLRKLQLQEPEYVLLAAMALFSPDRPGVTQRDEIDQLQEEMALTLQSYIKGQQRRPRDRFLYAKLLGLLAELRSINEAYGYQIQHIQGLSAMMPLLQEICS
# Procedure, shortened: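 qHTS, agonist mode: HepG2-CYP2B6-hCAR, 2,500 cells/well, 5 h attach; cpds + PK11195 0.75 µM final; 24 h, 37 °C, 5% CO2. Readouts: CellTiter-Fluor (405/540 nm), then ONE-Glo luminescence.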
# [6] = HepG2 viability counterscreen (readout 2: ATP content) against the NCATS DSHEA and TCM libraries (AID 1794840); details: ATP content luminescence; series mostly up to 27.3 µM
# Procedure, shortened: (§1)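 Same wells read twice: first fluorescence from cleaved GF-AFC substrate (25 uM final, 30 min, 37C) for live-cell protease, then CellTiter-Glo luminescence after 30 min at room temperature for ATP. HepG2 cells were exposed ~24 h to substances.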
# [7] = HepG2 viability counterscreen (readout 1: protease activity) against the NCATS DSHEA and TCM libraries (AID 1794841); details: qHTS concentration series; series mostly up to 27.3 µM;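 also: cells exposed to compounds for about 24 h before the protease read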
# Procedure, shortened: as §1
# [8] = NCATS anti-infectives library activity on the primary C. elegans qHTS viability assay (AID 1745855; calls by dose curve); details: C. elegans worm area imaging, day 7; at 41.8 µM (top of the series)
# Procedure, shortened: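 Viability is taken from GFP fluorescence of PE254-GFP-FLuc C. elegans imaged by laser cytometry over 7 days. Ten L1 worms per well grow at 21 °C on TOP10 E. coli capsules with titrated compound; levamisole marks toxicity.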
# [9] = biological target: Metallo-beta-lactamase type 2 (Klebsiella pneumoniae) (UniProt C7C422); assay: qHTS to identify inhibitors of the New Delhi Metallo-beta-lactamase (NDM): assay validation screen against the NCATS LOPAC Collection (AID 1794843); details: NDM-1 enzyme, nitrocefin hydrolysis, absorbance 485 nm; series mostly up to 38.4 µM;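 also: nitrocefin turnover by NDM-1 measured as 485 nm absorbance at plateau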
# Chain of Metallo-beta-lactamase type 2 (Klebsiella pneumoniae) (C7C422 whole entry, looked up): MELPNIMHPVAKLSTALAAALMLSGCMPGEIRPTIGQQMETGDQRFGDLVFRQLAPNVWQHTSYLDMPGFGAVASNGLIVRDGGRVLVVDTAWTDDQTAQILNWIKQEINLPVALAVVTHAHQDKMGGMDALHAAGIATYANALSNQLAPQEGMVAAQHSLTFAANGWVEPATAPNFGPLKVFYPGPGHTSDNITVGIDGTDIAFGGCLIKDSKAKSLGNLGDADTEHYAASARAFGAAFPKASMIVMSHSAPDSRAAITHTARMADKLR
# Procedure, shortened: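 Enzyme 2 nM final, 50 mM HEPES pH 7.0, 1 uM ZnSO4, 0.01% Tween20; cpds in DMSO, preincub w/ enzyme; + nitrocefin (50 uM stock); A485 at plateau; no-enzyme column as blank.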
structure (smiles),measurement,setting,value
C=C1CC2C3(C)C(OC(C)=O)CC(=O)OC(C)(C)C3C(O)C(OC(C)=O)C2(C)C2C(=O)OC(C)C(=O)C12C (stereo not drawn),Potency,[1],inactive
C=C1C(O[C@@H]2O[C@H](CO)[C@@H](O)[C@H](O)[C@@H]2O)CC2C(C)(C)C(O)CCC2(C)C1CC/C(C)=C\CO (stereo partly drawn),activity,[2],0.548%
same,Potency,[1],inactive
COC(=O)C1=CO[C@@H](O[C@@H]2O[C@H](COC(=O)/C=C/c3cc(OC)c(O)c(OC)c3)[C@@H](O)[C@H](O)[C@H]2O)[C@@H]2C(CO)=CC[C@H]12,activity,[2],-3.37%
same,Potency,[1],inactive
CCN(CC)Cc1cc(Nc2ccnc3cc(Cl)ccc23)ccc1O,outcome,[3],inactive
same,Potency,[1],inactive
CCCCCCCC(=O)O,outcome,[4],inactive
same,outcome,[5],inactive
same,outcome,[6],inactive
same,outcome,[7],inactive
same,Potency,[1],inactive
C=C1CC23CCC4[C@@](C)(CCC[C@@]4(C)C(=O)O)C2CCC1C3 (stereo partly drawn),Potency,[1],inactive
Oc1cc(O)c2c(c1)OC(c1ccc(O)c(O)c1)C(O)C2 (stereo not drawn),outcome,[6],inactive
COc1cc(C(O)C(CO)Oc2ccc(CCCO[C@@H]3O[C@@H](C)[C@H](O)[C@@H](O)[C@H]3O)cc2OC)ccc1O (stereo partly drawn),activity,[2],-4.24%
same,Potency,[1],inactive
CCOc1nc2cccc(C(=O)O)c2n1Cc1ccc(-c2ccccc2-c2noc(=O)[nH]2)cc1,outcome,[3],inactive
same,outcome,[8],inactive
same,Potency,[1],inactive
CN1Cc2c(N)cccc2C(c2ccccc2)C1 (stereo not drawn),outcome,[9],inactive
same,Potency,[1],inactive
CC1CC(O)C2(C)C(C(=O)O)=CCCC2C1(C)CCc1ccoc1 (stereo not drawn),activity,[2],2.03%
same,Potency,[1],inactive
CC(=O)NCCCCn1c2c(c3ccccc31)C(=O)NCC2,activity,[2],-4.46%
same,Potency,[1],inactive
CC(/C=C/[C@]1(O)[C@@]2(C)CO[C@@]1(C)C[C@@H](O)C2)=C\C(=O)O[C@@H]1O[C@H](CO)[C@@H](O)[C@H](O)[C@H]1O,Potency,[1],inactive
N[C@H]1C[C@H]1c1ccc(-c2cccc(O)c2)cc1,outcome,[3],inactive
same,outcome,[8],inactive
same,Potency,[1],inactive
CC(C)(O)CNc1nc(Nc2ccnc(C(F)(F)F)c2)nc(-c2cccc(C(F)(F)F)n2)n1,outcome,[3],inactive
same,Potency,[1],inactive
O=C(O)C[C@H](O)C[C@H](O)/C=C/c1c(C2CC2)nc2ccccc2c1-c1ccc(F)cc1,outcome,[3],inactive
same,Potency,[1],inactive
CC1OC(OC2C(CO)OC(OCC3OC(OC(=O)C45CCC(C)(C)CC4C4=CCC6C7(C)CCC(OC8OC(C(=O)O)C(O)C(OC9OC(CO)C(O)C(O)C9O)C8O)C(C)(C)C7CCC6(C)C4(C)CC5)C(O)C(O)C3O)C(O)C2O)C(O)C(O)C1O (stereo not drawn),"activity, negative = inhibition",[1],-12.7% [at 9.52 µM] (inactive)
C/C=C/C1=CC2=C(CO1)C(=O)[C@](C)(O)[C@H](OC(=O)c1c(O)cc(OC)c(O)c1C)C2,Potency,[1],inactive
CC(C)CC(=O)n1cc(C(N)=O)c(=O)cc1C(O)c1ccccc1 (stereo not drawn),Potency,[1],inactive
CC1OC(O[C@H]2[C@@H](O)C[C@@]3(C)C([C@H](O)C[C@]4(C)C3CC=C3C5CC(C)(C)CC[C@]5(C(=O)OC5OC(CO)C(O)C(O)C5OC5OCC(OC6OCC(OC7OCC(O)C(O)C7O)C(O)C6O)C(OC6OCC(O)(CO)C6O)C5O)CC[C@]34C)[C@]2(C)CO)C(O)C(O)C1O (stereo partly drawn),"activity, negative = inhibition",[1],-3.12% [at 9.52 µM] (inactive)
C[C@@H](OC(=O)/C=C/c1ccc(O)cc1)C1=C[C@]2(C=C[C@@H]3C(C(=O)O)=CO[C@@H](O[C@@H]4O[C@H](CO[C@@H]5O[C@H](CO)[C@@H](O)[C@H](O)[C@H]5O)[C@@H](O)[C@H](O)[C@H]4O)[C@@H]32)OC1=O,Potency,[1],inactive
